The values below come from ChEMBL document CHEMBL1157539, “Thousands of chemical starting points for antimalarial lead identification” (Nature, 2010).

The test system of the experiment is Plasmodium falciparum. Nature of the experiment: GSK_TCMDC: Inhibition of Plasmodium falciparum 3D7 in whole red blood cells, using parasite LDH activity as an index of growth. Test compounds present at 2uM. In kind it is functional.
As usually defined, the Inhibition is the change of the read-out against control, counted positive when it falls. Read a low Inhibition as a response near the control. `O=C(NCc1ccc(C(F)(F)F)cc1)c1cccc(-c2nnc(-c3cccc(-c4cncnc4)c3)o2)c1` had an Inhibition of 96%.
As for `O=C(Nc1cccc(Cl)c1Cl)Nc1ccnc2ccccc12`, the figure is 100%; as for `Cc1cc(N(C)CCN(C)C)nc(Nc2ccc(Br)cc2)n1`, 97%.
As for `CCOc1cc(C(=O)NCc2cc(Cl)cc(Cl)c2)ccc1-c1nc2cc(Cl)ccc2[nH]1`, the figure is 100%.
Regarding `Cc1cnc(NCC2CCCCC2)nc1N[C@@H](CC(C)C)C(=O)Nc1ccccc1.O=C(O)C(F)(F)F`, the Inhibition was 96%.
Turning to `COC(=O)c1ccc(NC(=O)Nc2cccc(CCNCc3ccccc3)c2)cc1.O=C(O)C(F)(F)F`, the Inhibition is reported as 96%.
For `Br.COc1ccc(CCCON2C(=N)N=C(N)NC2(C)C)cc1`, the Inhibition came to 95%.
As for `CC1CN(Cc2ccc(-c3cccc(-c4nc5cc(F)ccc5[nH]4)c3)cc2)CC(C)O1.O=C(O)C(F)(F)F` (centres undefined), the figure is 93%.
As to `Cl.O=C(Nc1ccc(Cl)cc1)Nc1cccc(-c2cc(CNCCc3ccccc3)oc2-c2ccncc2)c1`, the Inhibition is on record as 100%.
`COc1ccc(C2CCN(CCN3CCC(NC(=O)c4cccc(-c5ccncc5)c4)CC3)CC2)c(OC)c1` yielded an Inhibition of 94%.
As for `COc1cccc(Nc2nnc(SCC(=O)NNC(=O)c3ccccn3)s2)c1`, the figure is 99%; as for `FC(F)(F)c1ccc2[nH]c(-c3cccc(-c4cccc(CN5CCN(c6ccncc6)CC5)c4)c3)nc2c1.O=C(O)C(F)(F)F`, 100%; as for `CCCOc1ccccc1C(=O)Nc1nonc1-c1ccc(OCC)c(OCC)c1`, 99%.
Compound `COc1ccc(-c2cccc(NC(=O)c3cccc(Cl)c3)c2)cc1CN(C)CCN(C)C.O=C(O)C(F)(F)F` displayed an Inhibition of 100%.
